PubChem BioAssay AID1159580 (chemical genetic matrix, 2015)
Hit rate of the full screen: of about 5,500 compounds, about 2,000 (36%) were called active. Roughly 18% stayed inconclusive and do not appear here. Cut-off read from the data, not from the text of the source: active = normalized growth mostly below about 0.91 (no sharp cut-off); inconclusive = no clear call, values can overlap the other calls; inactive = mostly above about 0.92. Some of the results follow.

Experiment: chemical genetic growth profiling, strain panel (AID 1159580);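 note: tested at 20 µM; growth read once vehicle control cultures reached saturation at 30 °C; 1 = growth at the plate median or of vehicle wells; lower values mean less growth of the strain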
Details: S. cerevisiae deletion strains, growth OD
[1] = locus YAL040C, strain CLN3, stronger effect = lower value
[2] = locus YER002W, strain NOP16, stronger effect = lower value
[3] = locus YGR078C, strain PAC10, stronger effect = lower value
[4] = locus YGR229C, strain SMI1, stronger effect = lower value
[5] = locus YNL175C, strain NOP13, stronger effect = lower value
[6] = locus YNL197C, strain WHI3, stronger effect = lower value
[7] = locus YNL224C, strain SQS1, stronger effect = lower value
[8] = locus YOR083W, strain WHI5 (second series), stronger effect = lower value
[9] = locus YPL241C, strain CIN2, stronger effect = lower value

Measured: normalized growth

NC(N)=NOCCC(N)C(=O)O (configuration not stated)
inactive: [1] 0.988 | [2] 0.98 | [3] 0.996 | [4] 1.01 | locus YMR263W, strain SAP30, stronger effect = lower value 0.98 | [5] 0.984 | [6] 0.984 | [7] 0.999 | [8] 0.975 | [9] 0.996

CCOC(=O)C1=CC2(CC)CCCN3CCc4c(n1c1ccccc41)C32 (configuration not stated)
inactive: [1] 1 | locus YCL061C, strain MRC1 (second series), stronger effect = lower value 1 | locus YDR150W, strain NUM1, stronger effect = lower value 1 | locus YDR363W, strain ESC2, stronger effect = lower value 1 | [2] 1.02 | [3] 0.999 | [4] 1.01 | locus YJR075W, strain HOC1, stronger effect = lower value 0.984 | locus YMR307W, strain GAS1, stronger effect = lower value 1.01 | locus YNL153C, strain GIM3, stronger effect = lower value 0.989 | [5] 1.03 | [6] 1.03 | [7] 1.01 | locus YNL322C, strain KRE1, stronger effect = lower value 0.983 | [8] 1.01 | locus YPL055C, strain LGE1, stronger effect = lower value 1.02 | [9] 0.997
